Measured values as given in PubChem BioAssay AID1159580 (chemical genetic matrix, 2015).
Several values for one entry are separate records, joined by “and”; a condition that tells them apart may be missing. Equal entries are not always repeated. About 2,000 (36%) of roughly 5,500 compounds were called active. Roughly 18% stayed inconclusive and do not appear here. No stated cut-off is given here; in the data, active means normalized growth mostly below about 0.91 (no sharp cut-off); inconclusive means no clear call, values can overlap the other calls; inactive means mostly above about 0.92. The list shows a part of the results.

Assay: chemical genetic growth profiling, strain panel (AID 1159580);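 further: tested at 20 µM; growth read once vehicle control cultures reached saturation at 30 °C; 1 = growth at the plate median or of vehicle wells; lower values mean less growth of the strain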
Settings: S. cerevisiae deletion strains, growth OD

Measured: normalized growth

COCCc1ccc(OCC(O)CNC(C)C)cc1 (stereo unspecified)
inactive: locus YAL013W, strain DEP1, active compounds read low 1.01 | locus YAL021C, strain ccr4, active compounds read low 1 | locus YAL026C, strain drs2, active compounds read low 1.01 | locus YAL030W, strain snc1, active compounds read low 0.988 | locus YAL040C, strain CLN3, active compounds read low 0.996 | locus YBL061C, strain skt5, active compounds read low 0.989 | locus YBR009C, strain hhf1, active compounds read low 0.998 | locus YBR021W, strain FUR4, active compounds read low 1.01 | locus YBR023C, strain chs3, active compounds read low 0.987 | locus YBR171W, strain sec66, active compounds read low 0.986 | locus YBR229C, strain ROT2, active compounds read low 1 | locus YBR231C, strain swc5, active compounds read low 1.01 | locus YBR279W, strain paf1, active compounds read low 1.01 | locus YCL011C, strain gbp2, active compounds read low 0.96 | locus YCL016C, strain dcc1, active compounds read low 0.966 | locus YCL029C, strain bik1, active compounds read low 1.03 | locus YCL061C, strain MRC1 (second series), active compounds read low 1 | locus YCL061C, strain MRC1, active compounds read low 0.997 | locus YCL069W, strain vba3, active compounds read low 0.992 | locus YCR088W, strain abp1, active compounds read low 1 | locus YDL005C, strain med2, active compounds read low 1 | locus YDL035C, strain GPR1, active compounds read low 0.997 | locus YDL040C, strain nat1, active compounds read low 1.01 | locus YDL074C, strain BRE1, active compounds read low 1.02 | locus YDL101C, strain DUN1, active compounds read low 1.02 | locus YDL134C, strain PPH21, active compounds read low 1 | locus YDL185W, strain tfp1, active compounds read low 1.01 | locus YDL192W, strain arf1, active compounds read low 1 | locus YDR001C, strain nth1, active compounds read low 0.979 | locus YDR069C, strain doa4, active compounds read low 0.991 | locus YDR101C, strain arx1, active compounds read low 1.01 | locus YDR137W, strain rgp1, active compounds read low 0.942 | locus YDR150W, strain NUM1, active compounds read low 1 and 0.986 | locus YDR159W, strain sac3, active compounds read low 1.02 | locus YDR162C, strain NBP2, active compounds read low 1 | locus YDR195W, strain ref2 0.998 | locus YDR297W, strain sur2, active compounds read low 1.02 | locus YDR318W, strain mcm21, active compounds read low 1.02 | locus YDR334W, strain swr1, active compounds read low 0.942 | locus YDR335W, strain msn5, active compounds read low 0.984 | locus YDR363W, strain ESC2, active compounds read low 1.02 | locus YDR388W, active compounds read low 1.02 | locus YDR392W, strain spt3, active compounds read low 0.944 | locus YDR502C, strain sam2, active compounds read low 0.997 | locus YEL003W, strain gim4, active compounds read low 0.996 | locus YEL037C, strain rad23, active compounds read low 0.989 | locus YEL061C, strain CIN8 (second series), active compounds read low 0.975 | locus YEL061C, strain CIN8, active compounds read low 1.01 | locus YER002W, strain NOP16, active compounds read low 0.993 | locus YER015W, strain faa2, active compounds read low 0.988 | locus YER016W, strain bim1, active compounds read low 0.999 | locus YER110C, active compounds read low 1.01 | locus YER111C, strain swi4, active compounds read low 1 | locus YER155C, strain BEM2 (second series), active compounds read low 1.02 | locus YER155C, strain BEM2, active compounds read low 1 | locus YER167W, strain BCK2, active compounds read low 0.981 | locus YFR010W, strain ubp6, active compounds read low 0.978 | locus YGL078C, strain dbp3, active compounds read low 1.01 | locus YGL086W, strain mad1, active compounds read low 1 | locus YGL167C, strain pmr1, active compounds read low 0.989 | locus YGL173C, strain kem1, active compounds read low 1 | locus YGL227W, strain vid30, active compounds read low 0.988 | locus YGL240W, strain doc1, active compounds read low 1.03 | locus YGL248W, strain PDE1, active compounds read low 1.01 | locus YGL253W, strain hxk2, active compounds read low 0.983 | locus YGR078C, strain PAC10, active compounds read low 1.02 | locus YGR135W, strain pre9, active compounds read low 1.01 | locus YGR229C, strain SMI1, active compounds read low 1.01 and 1.02 | locus YGR252W, strain gcn5, active compounds read low 0.978 | locus YHR013C, strain ard1, active compounds read low 0.956 | locus YHR027C, strain rpn1, active compounds read low 0.971 | locus YHR030C, strain SLT2, active compounds read low 1 and 1.06 | locus YHR079C, strain IRE1 (second series), active compounds read low 1.02 | locus YHR079C, strain IRE1, active compounds read low 1.07 | locus YHR094C, strain hxt1, active compounds read low 1.01 | locus YHR129C, strain ARP1, active compounds read low 1.01 | locus YHR142W, strain chs7, active compounds read low 0.943 | locus YHR200W, strain rpn10, active compounds read low 1.02 | locus YIL066C, strain RNR3, active compounds read low 1.01 | locus YIL073C, strain SPO22, active compounds read low 1.04 | locus YIL125W, strain kgd1, active compounds read low 1.01 | locus YIR030C, strain dcg1, active compounds read low 1.02 | locus YJL092W, strain hpr5, active compounds read low 0.988 | locus YJL095W, strain BCK1 (second series), active compounds read low 0.994 | locus YJL095W, strain BCK1, active compounds read low 1.03 and 1.04 | locus YJL115W, strain asf1, active compounds read low 0.964 | locus YJL129C, strain trk1, active compounds read low 1 | locus YJL134W, strain LCB3, active compounds read low 1 | locus YJL154C, strain vps35, active compounds read low 0.973 | locus YJL164C, strain tpk1, active compounds read low 1.01 | locus YJL166W, strain qcr8, active compounds read low 0.981 | locus YJL168C, strain set2, active compounds read low 1.03 | locus YJL187C, strain SWE1 (second series), active compounds read low 1.03 | locus YJL187C, strain SWE1, active compounds read low 1.04 | locus YJR043C, strain POL32, active compounds read low 1.01 | locus YJR066W, strain TOR1, active compounds read low 1.01
